PubChem BioAssay AID2289 (National Center for Advancing Translational Sciences (NCATS), 2010)
About 3,300 (0.97%) of roughly 340,000 compounds were called active. About 9% were inconclusive and are not listed. The call rests on the fitted dose curve; in most records, active means well fitted inhibition curve with a large enough effect; inconclusive means small, poorly fitted or top-dose-only effect, or effect the other way; inactive means flat fitted curve, though single readings scatter. The list shows a part of the results.

Assay: qHTS Assay for Modulators of miRNAs and/or Inhibitors of miR-21; further: nearly all actives have a fitted effect of over 55% in size
Settings: HeLa miR-21-FLuc reporter, luciferase luminescence, 48 h; actives lower the signal
Outline: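 HeLa miR-21-FLuc reporter line, endogenous miR-21; 2000 cells/well in DMEM/10% FBS; compound titration up to ~40uM final, 48 h, 37 degree Celsius; luciferase detection reagent, 15 min lysis, CCD luminescence.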
Potency means the concentration at half of the fitted maximal effect.

Potency, active:
Cc1ccc(-c2cn(-c3ccccc3)c(SCC(=O)NC3CCS(=O)(=O)C3)n2)cc1C (stereo unspecified) 7.36 µM, Cc1cs/c(=N\N=C\c2ccc(O)cc2)n1Cc1ccco1 11.7 µM, CCN(C(=O)c1cc2c(=O)n3ccccc3nc2n1C)C1CCCCC1 11.7 µM, COc1ccc(NC(=O)CSc2nc(SC)ns2)c(OC)c1 2.07 µM, S=C(Nc1ccccc1)c1nc2ccccc2s1 2.07 µM, COc1ccccc1C(=O)N/N=C/c1cnc2ccccc2n1 11.7 µM, O=C1CCC(=O)N1c1ccc(-c2nc3ccccc3s2)cc1 0.521 µM, COc1ccc(C(=O)CCNc2cccc(Cl)c2)cc1 7.36 µM, Cn1cccc1/C=C1\SC(=O)N(c2ccccc2)C1=O 0.927 µM, CC(=O)Nc1cc2nn(-c3ccccc3)nc2cc1Cl 0.464 µM, CCCCCCSc1nc(N)c2c3c(sc2n1)CCCC3C (stereo unspecified) 14.7 µM, O=S(=O)(Nc1cccc(-c2ccc(N3CCCCCC3)nn2)c1)c1ccc(F)cc1 13.1 µM, Clc1cc2nc(-c3cccnc3Cl)[nH]c2cc1Cl 1.04 µM, COc1ccc(NC(=S)Nc2ccccn2)cc1 2.93 µM, COc1ccc(-c2nc(C#N)c(NCC3CCCO3)o2)cc1OC (stereo unspecified) 14.7 µM, COc1ccccc1C(=O)COC(=O)c1ccc(N(C)C)cc1 3.29 µM, Cc1cc2c([nH]c3ccccc32)c2c1OC(C)(C)C=C2 3.69 µM, Fc1ccccc1-c1nc(-c2ccccc2)no1 1.17 µM, Cc1nc(NC(=O)/C=C/c2ccccc2)sc1C(=O)N(C)C 13.1 µM, O=C(NNc1nc2ccccc2s1)Nc1ccccc1 4.65 µM, COc1ccc(/C=C2/CCc3ccccc3C2=O)cc1OC 18.5 µM, O=C(O)c1cccc(N/N=C/c2cccnc2)c1 2.93 µM, C=CCc1c(C)nc2c(-c3ccccc3)cnn2c1N1CCOCC1 1.65 µM, Cc1ccc(N=c2sc(C)c(C)n2C)cc1 11.7 µM, O=C(Nc1ccc(-c2nc3cc(Cl)ccc3o2)cc1)C1CCCO1 (stereo unspecified) 0.656 µM, Cc1cc(SCCOc2ccccc2)nc(N)n1 16.5 µM, Cc1ccc(/C(N)=N/OC(=O)c2ccc3c(c2)OCO3)cc1 0.464 µM, Cc1cccc(NC(=O)c2cc3ccccc3oc2=O)c1 0.329 µM, c1cnc(SCCOc2cccc3ccccc23)nc1 3.29 µM, COc1ccc(C(=O)NC(=S)NC2CCCCC2)cc1 7.36 µM, COc1ccccc1N1CCN(C(=S)NC(=O)/C=C/c2ccccc2)CC1 9.27 µM
